# LmPK inh: blocks Leishmania mexicana pyruvate kinase activity; Q27686; purified LmPK, Kinase-Glo ATP luminescence, 1 h; Potency, µM (highest dose often 57.5 µM), for inactives: top-dose activity change, negative = inhibition, hits mostly inhibitors; 290,000 compounds, 0.37% hits; also: potency is read from the fitted curve at half-maximal effect; % is scaled to controls: 0 for no effect and ±100 for the full control effect
#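 In 50 mM imidazole pH 7.2 with 7 mM MgCl2, LmPK (0.1 nM) turned over PEP (0.5 mM) and ADP (0.1 mM) for 1 h at room temperature. Luciferase read-out of ATP.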
# Giardia FBPA inh: inhibitors of Giardia lamblia fructose-1,6-bisphosphate aldolase; 290,000 compounds, 0.71% hits; A8B2U2; purified Giardia FBPA; AID 2451; Potency, µM (series often up to 59.6 µM), for the others: at the highest dose activity, negative = inhibition, usual class: inhibitors; also: potency is read from the fitted curve at half-maximal effect; % is scaled to controls: 0 for no effect and ±100 for the full control effect; nearly all actives have a fitted effect of over 55% in size
# Target sequence (A8B2U2 whole entry, looked up): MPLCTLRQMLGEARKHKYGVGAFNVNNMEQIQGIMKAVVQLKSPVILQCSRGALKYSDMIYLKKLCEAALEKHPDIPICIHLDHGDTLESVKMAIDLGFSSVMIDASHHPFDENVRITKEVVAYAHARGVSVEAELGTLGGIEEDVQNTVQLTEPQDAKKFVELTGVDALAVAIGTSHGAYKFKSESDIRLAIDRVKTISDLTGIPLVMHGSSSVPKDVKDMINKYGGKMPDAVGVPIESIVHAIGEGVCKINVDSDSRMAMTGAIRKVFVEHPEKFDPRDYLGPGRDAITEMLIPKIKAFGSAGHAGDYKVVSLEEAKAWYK
#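 40 nM FBPA preincubated 10 min at RT with compound (up to 57.5 uM final), then substrate plus GAPDH/TPI/NAD/arsenate coupling and diaphorase/resazurin added. Fluorescence read after 20 min at RT, 525/598 nm.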
# Sm TGR inh: S. mansoni TGR enzyme inhibition | 360,000 compounds, 3% hits | Potency, µM (doses to about 114 µM), inactives show at the highest dose activity change, negative = inhibition, hits mostly inhibitors | purified TGR, DTNB reduction, TNB absorbance 405 nm | AID 485364; also: potency is read from the fitted curve at half-maximal effect; % is scaled to controls: 0 for no effect and ±100 for the full control effect; nearly all actives have a fitted effect of over 60% in size
#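 Kinetic colorimetric format: TGR-catalysed, NADPH-driven DTNB reduction monitored via TNB absorbance. Enzyme dispensed at 20 nM; compound exposure 15 min at room temperature before reaction start.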
# Cycloheximide cs: affects cycloheximide protein synthesis inhibition readout, counter-screen. cell reporter, cycloheximide protein synthesis inhibition counterscreen. max response, %. 300,000 compounds, 12% hits. AID 2314; in the data active = max response mostly above about 13%, no sharp cut-off; inactive = mostly below about 14%; also: read at 38.3 µM for the half of the compounds with a filed dose; 0% is about no effect
# TbPYK inhibitor: T. brucei pyruvate kinase inhibition; TbPYK enzyme, Kinase-Glo Plus ATP luminescence, 45 min; Potency, µM (highest dose often 76.8 µM), for the others: at the top dose activity, negative = inhibition, actives largely listed as inhibitors; 410,000 compounds, 0.12% hits; AID 624173; also: potency is read from the fitted curve at half-maximal effect; % is scaled to controls: 0 for no effect and ±100 for the full control effect; nearly all actives have a fitted effect of over 50% in size
#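 T. brucei PYK with substrate was exposed to pin-transferred compounds across a concentration series, then started with 130 uM ADP (final). After 45 min at room temperature, Kinase-Glo Plus luminescence was read, normalized and curve-fitted.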
# Shiga inhibitor: blocks Shiga toxin action in Vero cells; Vero cells, Shiga toxin protein synthesis inhibition reporter; inhibition, % at 38.7 µM; 290,000 compounds, 9.2% hits; in the data active = inhibition mostly above about 28%, no sharp cut-off; inactive = mostly below about 43%; also: 0% is about no effect
# The depositor's hits bear a star; ? = inconclusive; · = not tested or not shown; [ ] = another dose, or the depositor's remark. The entries come from a sample that favours hits as a whole. Unless noted, calls follow the shape of the dose curve; as a rule, active = well fitted curve in the direction sought with a large enough effect; inconclusive = small, poorly fitted or top-dose-only effect, or another doubt; inactive = no such curve, though single readings can be large; an effect the other way counts as inactive or inconclusive.
SMILES,LmPK inh,Giardia FBPA inh,Sm TGR inh,Cycloheximide cs,TbPYK inhibitor,Shiga inhibitor
CC(=O)Nc1ccc2nc(-c3ccccc3)cn2c1,-10%,-14%,-6%,40*,-3%,107*
c1ccc2[nH]c(-c3ccncc3)nc2c1,-23%,0%,7%,19*,4%,68*
O=C(c1sc2ccccc2c1Cl)N(Cc1ccco1)C1CCS(=O)(=O)C1 (configuration not stated),1%,3%,32µM*,-1,-5%,1
CC(=O)Nc1cc(-c2ccc(N3CCN(C)CC3)cc2)cn2c(-c3cccc(C(C)=O)c3)cnc12,·,·,·,·,-2%,·
CC1/C(=C\c2ccc(Cl)cc2)C(=O)C2CC1C2(C)C (configuration not stated),-5%,9%,-9%,-2,8%,-4
CCOc1ccc(NC(=O)C(C)Sc2nnnn2C)cc1 (configuration not stated),2%,0%,-5%,11*,0%,15
O=C(CN1CCOCC1)Nc1ccc(Br)cc1C(=O)c1ccccc1,-2%,2%,-1%,-1,2%,8
CC(C)n1c(-c2ccc(N(C)C)cc2)nc2ccccc21,-8%,10%,0%,29*,-15%,114*
O=C(Nc1cccc(S(=O)(=O)c2cccc(NC(=O)c3ccco3)c2)c1)c1ccco1,-6%,-4%,1%,20*,-4%,28*
C/C(=N/OC(=O)c1ccc(C(F)(F)F)cc1)c1oc(C)nc1C,?,1%,5%,-1,-11%,-5
CCc1ccc(C(=O)NNc2ccccc2F)cc1,-5%,2%,-6%,36*,8%,71*
O=S(=O)(c1cccc(-c2cn3cc(Cl)ccc3n2)c1)N1CCOCC1,-6%,0%,3%,-1,4%,7
CCCCc1ccc(C(=O)O)nc1,·,16µM*,-14%,·,-9%,·
Cc1cc(C)cc(-n2cnc3cc(C(=O)NCCc4ccccc4)ccc32)c1,·,·,1%,·,-3%,·
CC(=O)Nc1ccc(S(=O)(=O)NCc2nc(-c3ccc(C)cc3)no2)cc1,-2%,·,3%,-3,4%,15
C/C(N)=C(/C#N)C(=O)COC(=O)c1cc2c(s1)CCC(C)C2 (configuration not stated),9%,-6%,-15%,68*,-20%,93*
CCc1ccc(NC(=O)c2cc(C(C)C)on2)cc1,-8%,1%,1%,36*,2%,65*
CCOc1ccc(N=C(C)C2=C(O)c3ccccc3C2=O)cc1,-12%,-5%,14%,43*,-10%,194*
O=C(COc1ccc([N+](=O)[O-])cc1)N1CCC(c2nc3ccccc3s2)CC1,·,·,?,·,0%,·
Cc1ccn2cc(-c3cnoc3C)nc2c1,?,0%,6%,18,-18%,82
CC1CCCCC1n1c(-c2cccnc2)n[nH]c1=S (configuration not stated),20µM*,-6%,-6%,-3,11µM*,-8
Nc1c(C(=O)O)sc2nc(-c3ccccc3)c3c(c12)CCCC3,-5%,14%,?,1,-14%,-5
Cc1ccc(NC(=O)C2CCCN(C(=O)c3ccc(Cl)cc3)C2)c(C)c1 (configuration not stated),0%,0%,1%,15,-4%,25
O=C(CN1C(=O)c2cccnc2Oc2ccc(Cl)cc21)Nc1ccccc1F,3%,0%,-17%,13*,2%,14
CCNC(=O)CSc1nnc(CN2CCCCCC2=O)n1-c1ccccn1,-3%,2%,-9%,8,-4%,2
SMILES,LmPK inh,Giardia FBPA inh,Sm TGR inh,Cycloheximide cs,TbPYK inhibitor,Shiga inhibitor
CCc1nc2c(OCc3cc(Cl)cc(Cl)c3)cccn2c1N(C)C(=O)c1ccc(OC)cc1,·,·,·,·,2%,·
Cc1ccc(-n2c(N)c(C(=O)N3CCN(C)CC3)sc2=S)cc1,-3%,10µM*,-1%,-4,?,-7
COC(=O)c1ccc(Nc2ncnc3c2cnn3-c2ccccc2)cc1,·,·,0%,·,0%,·
CCc1ccc(NC(=O)CSc2nnnn2C)cc1,-2%,11%,8%,56*,-13%,78*
CN1CCN(c2ccc(NC(=O)c3ccco3)cc2Cl)CC1,-3%,0%,-1%,47*,-8%,55
COCCNC(=O)Nc1ccc2nc(C)sc2c1,-2%,-12%,1%,13,-5%,64
CC(=O)OC1C=C[C@@H](OC(C)=O)C1 (some centres not stated),·,7%,·,-2,·,23
Cc1nn(CC(C)C(=O)N2CCN(S(=O)(=O)c3ccc(Cl)cc3)CC2)c(C)c1C (configuration not stated),-4%,8%,18%,-2,0%,-4
O=C(Nc1cccc(S(=O)(=O)N2CCOCC2)c1)c1cc([N+](=O)[O-])ccc1N1CCOCC1,·,·,2%,·,-7%,·
CC(=O)Nc1cccc(N=NN2CCOCC2)c1,-1%,5%,-9%,-2,2%,-3
Cc1cccc(S(=O)(=O)N/N=c2\sc3ccccc3n2C)c1,1%,0%,0%,3,-1%,4
CN(C)c1ccc(C2CC(=O)C=C(Nc3ccccc3N)C2)cc1 (configuration not stated),1%,1%,-12%,40*,-11%,68*
Cc1cc(C(=O)COC(=O)c2ccc3c(c2)NC(=O)CS3)c(C)n1CC1CCCO1 (configuration not stated),1%,0%,2%,38*,1%,56*
NCC1O[C@@H](OC2C(N)C[C@H](N)[C@@H](O[C@H]3OC(CO)C(O)C(N)C3O)C2O)C(O)C(O)C1O (some centres not stated),·,-1%,·,·,·,·
O=C(Cc1ccccc1)Nc1cccc(C(=O)O)c1O,4%,21%,-1%,14,1%,12
O=C(N/C(=N\O)c1ccccc1)Nc1ccc(Cl)cc1,4%,-2%,0%,26,4%,48*
COc1ccc(NC(=O)CCN2C(=O)c3ccccc3S2(=O)=O)c(OC)c1,11%,0%,-4%,4,2%,20
Cc1ccc(N(CC(=O)NCc2ccco2)C(=O)CCC(=O)Nc2ccccn2)c(C)c1,10%,1%,-22%,17,1%,34*
Cc1cc(Br)cn2c(Cc3cccc(F)c3)c(C3CCCCC3)nc12,·,·,·,·,5%,·
C/C(=N\NC(=O)COc1ccc(C(C)(C)C)cc1)c1ccc(-n2ccnc2)cc1,3%,2%,-1%,31*,-12%,31
CSc1ncccc1C(=O)OCC(=O)c1cccc(Br)c1,0%,-3%,0%,12,1%,17
CCOC(=O)C1(CCc2ccccc2)CCN(C(=O)CCn2cnnn2)CC1,6%,-1%,-1%,12*,0%,21
COc1ccccc1-c1cc(NC(=O)COc2ccccc2Cl)n(-c2ccccc2)n1,·,·,7%,·,5%,·
C/C(=N\NC(=O)OC(C)(C)C)c1ccc(-n2ccnc2)cc1,-6%,0%,-3%,13,5%,16
Cc1nc2ccc(NC(=O)NCCO)cc2s1,5%,0%,6%,20*,3%,35
Cc1cccc(N2CCN(C(=O)c3ccc4ncsc4c3)CC2)c1C,9%,7%,0%,30*,-20%,72*
COc1cccc(CSc2nnc(-c3ccco3)n2C)c1,3%,13%,40µM*,40*,3%,41

# Assay outcomes deposited in PubChem by National Center for Advancing Translational Sciences (NCATS).
